# Bioassay records deposited in PubChem by several laboratories.
# The entries come from a sample that favours hits as a whole.
# AMPAR-TARP mod = modulators of AMPA receptor GluA2-stargazin complexes. HEK293 GluA2+stargazin, membrane potential dye (FDSS), glutamate EC50; hits were called plate by plate, in both directions. hit rate 3.5% among 40,000. calls only at 30 µM;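 active means any of four per-well response measures lying three or more SD from its plate-wide compound average, in either direction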
# GIRK2 activator = Activators of human GIRK2-containing channels; P48051; HEK293 GIRK2/NPY4 cells, thallium flux fluorescence; activation (% efficacy), % for hits at 75 µM; 34,000 tested, under 10 active; AID 1259324;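 active means primary screen hit, no activity in plain HEK293 cells, and in GIRK2-only cells above 5% efficacy rising with concentration; inactive means the rest, including fluorescent compounds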;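 further: efficacy is normalized control-subtracted fluorescence 15 s after thallium addition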
# Target sequence (P48051 whole entry, looked up): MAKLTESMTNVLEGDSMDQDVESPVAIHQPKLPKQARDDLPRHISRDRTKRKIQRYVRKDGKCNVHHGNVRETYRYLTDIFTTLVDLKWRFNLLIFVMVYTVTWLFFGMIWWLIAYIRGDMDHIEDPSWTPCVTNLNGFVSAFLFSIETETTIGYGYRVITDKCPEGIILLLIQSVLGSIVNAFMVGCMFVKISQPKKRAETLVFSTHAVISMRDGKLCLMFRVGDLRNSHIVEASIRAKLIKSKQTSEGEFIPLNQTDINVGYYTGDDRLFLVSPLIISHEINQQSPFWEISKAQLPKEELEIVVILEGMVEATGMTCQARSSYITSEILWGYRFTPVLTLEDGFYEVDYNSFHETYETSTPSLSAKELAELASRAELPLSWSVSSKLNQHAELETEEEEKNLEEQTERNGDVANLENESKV
# An asterisk follows results filed as active; i = inactive; · = no result shown; + = active, no number.
SMILES,AMPAR-TARP mod,GIRK2 activator
CCCC(=O)NCCOc1ccc2nnc(-c3cccc(OC)c3)n2n1,i,i
O=c1[nH]c2c(s1)C1c3ccccc3OC3CCCC(S2)C31 (stereo not drawn),+,·
Cn1nc(CNC(=O)NCc2cccs2)c2ccccc2c1=O,i,i
O=C(Nc1ccc(F)c(F)c1)c1ccc(=O)n(Cc2cccc(Cl)c2)c1,+,i
CSc1ncccc1C(=O)N1CCC(CNC(=O)c2ccccc2F)CC1,+,i
CCOc1ccc(-c2ccc(N3CCN(C(=O)c4cccs4)CC3)nn2)cc1,i,i
Cc1cc(C)c(NC(=O)CSc2ncc(S(=O)(=O)c3ccc(Cl)s3)c(N)n2)c(C)c1,i,i
CCn1nccc1C(=O)Nc1nnc(-c2ccc(OC)cc2OC)o1,+,i
O=S(=O)(Oc1c(Cl)cc(Cl)c2cccnc12)N1CCCCC1,+,·
O=C(CC(c1ccccc1)c1ccccc1)N1CCN(c2ncnc3c2nnn3-c2ccccc2)CC1,+,·
CC(C)S(=O)(=O)c1ccc(CC(=O)N2CCC(c3cccs3)CC2)cc1,i,i
Cc1c(Cl)cccc1S(=O)(=O)NCC(O)c1cccn1C (stereo not drawn),i,i
COCCN1CCC(CNS(=O)(=O)c2cc(OC)ccc2OC)CC1,i,i
O=S(=O)(NCCOc1ccc(-c2ccco2)nn1)c1ccc2c(c1)OCCO2,i,i
COc1ccc(S(=O)(=O)CCCC(=O)Nc2nc(-c3cc([N+](=O)[O-])cs3)cs2)cc1,+,i
CC(=O)C1C(c2ccc(OCc3ccccc3)cc2)NC(=O)NC1(O)C(F)(F)F (stereo not drawn),i,·
O=C(Cn1cccn1)N1CC(c2nc(-c3ccco3)no2)C1,·,i
Cc1cc(NC(=O)C(=O)NCC(c2ccccc2)N(C)C)c2ccccc2n1 (stereo not drawn),i,i
CCc1cc2c(N3CCN(c4nc(C)cc(C)n4)CC3)ncnc2s1,i,·
COc1ccc(S(=O)(=O)CC(=O)N(Cc2ccccc2)Cc2ccccc2)cc1,i,i
O=C(NCCCn1cccc1)c1cc(-c2ccccc2)n[nH]1,i,i
COc1ccc(C)c2sc(N(Cc3cccnc3)C(=O)c3ccnn3C)nc12,·,i
CSc1ncccc1C(=O)N1CCC(CNS(=O)(=O)Cc2cccc(F)c2)CC1,i,i
COc1ccccc1CNC(=O)CC1CCCCN1S(=O)(=O)c1ccccc1 (stereo not drawn),i,·
COc1ccc(CCNC(=O)Cn2ncn3nc4c(c3c2=O)CCCC4)cc1OC,·,i
SMILES,AMPAR-TARP mod,GIRK2 activator
COc1ccc(/C=C2\SC(=S)N(c3ccccc3C)C2=O)cc1OC,i,·
CCNc1cc(C)nc(N2CCN(C(=O)COc3ccccc3)CC2)n1,i,i
Cc1cc(-c2nnc(NC(=O)c3ccc(S(C)(=O)=O)cc3)o2)nn1C,i,i
Cc1cccc(N(C)C(=O)CSc2ccc(-n3cnc(-c4ccc(Cl)cc4)c3)nn2)c1,i,i
CCCOc1ccc(S(=O)(=O)NCC2CCN(C3CCCC3)CC2)cc1,+,i
COC(=O)c1scc(-c2ccccc2)c1S(=O)(=O)N1CCN(Cc2ccccc2)CC1,+,·
Cn1c(=O)c2cc(C(=O)Nc3ccccc3F)sc2n(C)c1=O,+,i
Cc1cc(N(C)C)nc(NCCNC(=O)Nc2cccc(C(F)(F)F)c2)n1,+,i
COc1ccc(Br)cc1C1SCCN1S(=O)(=O)c1cccc(C)c1 (stereo not drawn),+,·
Cc1ccc(-n2nnc(C(=O)NCC3CCCO3)c2C)cc1 (stereo not drawn),i,i
O=C(c1cc(=O)c2ccccc2o1)N(C(=O)N1CCCCC1)c1ccc(Cl)cc1,+,·
CCCC(CCC)C(=O)N1CCN(c2nccn2C)CC1,·,i
Cc1nc2ncccc2c(=O)n1-c1cccc(NC(=O)COc2ccccc2)c1,i,·
CC1=C(C(=O)Nc2cccc(C(F)(F)F)c2)C(c2ccc(F)cc2)C2=C(CCCC2=O)N1 (stereo not drawn),i,·
CCOC(=O)Cn1c(C2CC(=O)N(CC(C)C)C2)nc2ccccc21 (stereo not drawn),i,·
Cc1cc(C)c(C)c(Cn2c(CCCO)nc3ccccc32)c1C,+,i
COc1cccc(-n2c(C)cn3c4c(=O)n(CCc5ccccc5)c(=O)n(C)c4nc23)c1,i,·
CC(C)c1nnc(C2CCN(C(=O)CCSc3ccccc3)CC2)o1,i,i
O=C(NC1CCCCC1)N(CCCO)CC(O)Cn1c2ccccc2c2ccccc21 (stereo not drawn),i,i
COc1ccccc1-c1cnn2c(NCCc3ccccc3)cc(C)nc12,+,i
O=C(Cc1csc(Nc2cccc(C(F)(F)F)c2)n1)Nc1cccnc1,i,i
CSc1ccccc1NC(=O)C(=O)NCC1CCN(Cc2ccccc2)CC1,i,i
CCN(C(=O)Cn1cc(-c2ccccc2)c(N2CCOCC2)n1)c1cccc(C)c1,+,i
COc1cc(OC)cc(C(=O)Nc2ccc3c(c2)N(C(C)=O)CCC3)c1,i,i
Cc1ccc(S(=O)(=O)N2CCN(c3ccc4nnc(C)n4n3)CC2)cc1C,+,i
SMILES,AMPAR-TARP mod,GIRK2 activator
O=C(Nc1ccc(F)cc1F)c1ccc(=O)n(Cc2ccc(C(F)(F)F)cc2)c1,+,i
CSc1cccc2sc(NC(=O)NC3CCCC3)nc12,i,i
CCOc1ccc2ccccc2c1C(=O)NCc1ccsc1,+,i
O=C(Nc1nc2ccc(Cl)cc2s1)c1cc(=O)c(OCc2ccc(F)cc2)co1,i,i
O=C(Nc1ccccc1)c1ccc(C(=O)Nc2ccccc2)nc1,i,·
Cc1ccc(C)c(-c2nnc(NC(=O)Cc3ccc(S(C)(=O)=O)cc3)o2)c1,i,·
COc1cccc2sc(N(CCCN(C)C)C(=O)c3cc(C)nn3C)nc12,i,i
O=C(Cc1csc(Nc2ccccc2)n1)N1CCN(C(=O)c2ccco2)CC1,i,i
CCC(C)NC(=O)Cn1cnc2c(sc3nc(C)cc(C)c32)c1=O (stereo not drawn),+,i
CC(=O)N1CC(C(=O)Nc2cccc(Cl)c2Cl)C1,i,i
Cc1cc(C)c(N2CCN(C(=O)c3cc4cc(Br)ccc4oc3=O)CC2)c(C)c1,+,i
Cc1ccc(C)c(Sc2cc(N3CCC(C(=O)NCC4CCCO4)CC3)ncn2)c1 (stereo not drawn),+,i
CC(=O)N1CCc2ccc(NC(=O)c3ccc(F)c(F)c3)cc21,i,i
COC(=O)Nc1nc(CC(=O)NCCc2c[nH]c3ccccc23)cs1,·,i
Cn1nc(CNC(=O)c2cccc(C#N)c2)c2ccccc2c1=O,+,i
Cc1[nH]c2ccccc2c1C(=O)C(=O)N1CCC(c2nnc(-c3ccco3)s2)CC1,i,i
COc1cc(NC(=O)c2n[nH]nc2Nc2cccc(F)c2)cc(OC)c1,i,i
O=C(CSc1ncc(S(=O)(=O)c2ccc(Br)cc2)c(=O)[nH]1)Nc1ccccc1F,+,·
O=C(NCc1cccc2ccccc12)NCC1CCN(C(=O)COc2ccccc2)CC1,+,i
O=C(Cn1cnc(-c2ccccc2)cc1=O)NCCC(c1ccccc1)c1ccccc1,i,i
O=C1/C(=C/c2ccc(Cl)c(Cl)c2)Oc2cc(O)ccc21,i,·
